PubChem BioAssay (NCI)
About 83,000 compounds went through this panel and 20% of them were active in at least one assay; those are over-represented in the sample as a whole.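 Negative percent growth values reflect cell death: -40 means 40% of the cells present at the start died, and -100 means all died.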 Unmarked numbers belong to inactive results. Calls of active or inactive are those of the source. The calls were made as follows: active = growth percent below 10; inactive = the rest.

What follows are compounds tested on MDA-MB-468 breast (assay: NCI-60 one-dose screen, 48 h (100 = growth as untreated, 0 = no growth, -100 = all killed)). Conditions: 10 µM unless noted.
Compound `Cc1cccc(NC(=O)N/C(N)=N/c2nc(C)c(C)s2)c1` has a growth of 14%.
Work on `O=C(Cc1ccccc1)Cc1ccccc1` yielded a growth of 99.5%.
For `COc1cc(-c2cc3cnccc3c3nc(N)c4ccncc4c23)cc(OC)c1OC`, the growth was 8.5% (active).
With `Cc1ccc(NC2=CC(=O)C(=O)c3ccccc32)cc1` the growth was -12.4% (active).
With `COc1cccc(C(=O)NNc2nc(N3CCN(C4CCCCC4)CC3)nc(N3CCN(C(c4ccccc4)c4ccccc4)CC3)n2)c1` the growth was 13.6%.
In the case of `COc1ccc(-c2cc(-c3ccc(Cl)cc3)c(C#N)c(=O)n2Cc2ccc(C(=O)Nc3ccccc3N)cc2)cc1`, the growth was 63.8%.
Compound `O=C(S)CNC(=O)c1ccccc1` has a growth of 95.7%.
In the case of `O=C(Nc1ccccc1)Nc1ncnc2c1ncn2-c1ccc(Cl)cc1`, the growth was 92.2%.
`CCN(Cc1ccc(Cl)c(Cl)c1)c1ccc2nc(N)nc(N)c2c1C` was tested, and the growth was -84.2% (active).
In the case of `CCOc1cc(\C=N/N=C(N)/C(N)=N\N=C/c2ccc(O)c(OCC)c2)ccc1O`, the growth was 111%.
With `N#C/C(=C\c1ccc(-c2cccc(C(F)(F)F)c2)o1)c1nc(-c2ccco2)cs1` the growth was -37% (active).
For `Cc1ccc(C)n1-c1ccsc1C(=O)NNC(=O)CCl`, the growth was 88%.
For `O=C(O)C(Cc1ccccc1)C(=O)O`, the growth was 82.4%.
With `COc1ccc(OC)c(/C=C/c2nc(SC)n(-c3ccc(Cl)cc3)n2)c1` the growth was 25.2%.
In the case of `COc1ccc2c3c(c(OCCCN(C)C)nc2c1)-c1ccc(Cl)cc1C3=O`, the growth was 43.5%.
In the case of `Cn1c2c(Cl)c(Cl)ccc2c2cc(N)[nH]c(=O)c21`, the growth was 88.9%.
